Biological target: Large ribosomal subunit protein eL13A (UniProt Q12690)
Experiment: cross-link between two proteins; cross-linking mass spectrometry

Sequence of Large ribosomal subunit protein eL13A (Q12690 whole entry): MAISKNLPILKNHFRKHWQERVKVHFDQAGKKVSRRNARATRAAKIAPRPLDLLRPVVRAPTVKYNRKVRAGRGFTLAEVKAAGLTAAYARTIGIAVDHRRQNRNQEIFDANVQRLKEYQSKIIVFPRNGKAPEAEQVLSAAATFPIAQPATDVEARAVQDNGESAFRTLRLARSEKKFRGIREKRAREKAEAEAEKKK

Row | Substance | listed as a hit
1 | Large ribosomal subunit protein uL29A, P0CX84 | yes
2 | Large ribosomal subunit protein eL36B, O14455 | yes
